PubChem BioAssay AID1159580 (chemical genetic matrix, 2015)
In all, about 5,500 compounds went through this assay and about 2,000 (36%) were called active. Inconclusive results (about 18%) are left out. No stated cut-off is given here; in the data, active means normalized growth mostly below about 0.91 (no sharp cut-off); inconclusive means no clear call, values can overlap the other calls; inactive means mostly above about 0.92. The list shows a part of the results.

Experiment: chemical genetic growth profiling, strain panel (AID 1159580);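 further: tested at 20 µM; growth read once vehicle control cultures reached saturation at 30 °C; 1 = growth at the plate median or of vehicle wells; lower values mean less growth of the strain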
Conditions: S. cerevisiae deletion strains, growth OD
[1] = locus YPL055C, strain LGE1, active compounds read low
[2] = locus YPL241C, strain CIN2, active compounds read low

Measured: normalized growth

CC(C)NC(C)Cc1ccc(I)cc1 (stereo not given)
inactive: locus YAL013W, strain DEP1, active compounds read low 0.999 | locus YAL040C, strain CLN3, active compounds read low 1.01 | locus YCL061C, strain MRC1 (second series), active compounds read low 1.01 | locus YDR150W, strain NUM1, active compounds read low 1.01 | locus YDR363W, strain ESC2, active compounds read low 0.995 | locus YER002W, strain NOP16, active compounds read low 1 | locus YNL175C, strain NOP13, active compounds read low 1.01 | locus YNL197C, strain WHI3, active compounds read low 1.01 | locus YNL224C, strain SQS1, active compounds read low 1 | locus YNL322C, strain KRE1, active compounds read low 1 | locus YOR083W, strain WHI5 (second series), active compounds read low 0.998 | [1] 0.991 | [2] 1.02

COC(=O)CC1C(C)(C)C(=O)C2CC3(O)C4=CC(=O)OC(c5ccoc5)C4(C)CCC3C1(C)C2=O (stereo not given)
inactive: locus YBR021W, strain FUR4, active compounds read low 1 | locus YBR229C, strain ROT2, active compounds read low 1 | locus YCL029C, strain bik1, active compounds read low 0.983 | locus YDL035C, strain GPR1, active compounds read low 1.01 | locus YDL074C, strain BRE1, active compounds read low 1 | locus YDL101C, strain DUN1, active compounds read low 1 | locus YDL185W, strain tfp1, active compounds read low 0.981 | locus YDL192W, strain arf1, active compounds read low 0.99 | locus YDR101C, strain arx1, active compounds read low 0.997 | locus YDR162C, strain NBP2, active compounds read low 1.02 | locus YDR318W, strain mcm21, active compounds read low 0.977 | locus YDR388W, active compounds read low 0.982 | locus YDR502C, strain sam2, active compounds read low 0.992 | locus YER110C, active compounds read low 0.983 | locus YER155C, strain BEM2, active compounds read low 1 | locus YER167W, strain BCK2, active compounds read low 1.01 | locus YGL078C, strain dbp3, active compounds read low 0.982 | locus YGL086W, strain mad1, active compounds read low 0.993 | locus YGL248W, strain PDE1, active compounds read low 1 | locus YGR135W, strain pre9, active compounds read low 0.985 | locus YGR252W, strain gcn5, active compounds read low 0.906 | locus YHR030C, strain SLT2, active compounds read low 1.01 | locus YHR079C, strain IRE1 (second series), active compounds read low 0.977 | locus YHR094C, strain hxt1, active compounds read low 0.985 | locus YHR129C, strain ARP1, active compounds read low 1 | locus YHR200W, strain rpn10, active compounds read low 0.986 | locus YIL066C, strain RNR3, active compounds read low 1.01 | locus YIL073C, strain SPO22, active compounds read low 1.03 | locus YIL125W, strain kgd1, active compounds read low 0.984 | locus YIR030C, strain dcg1, active compounds read low 0.989 | locus YJL095W, strain BCK1, active compounds read low 1.02 | locus YJL134W, strain LCB3, active compounds read low 1 | locus YJL168C, strain set2, active compounds read low 0.982 | locus YJL187C, strain SWE1 (second series), active compounds read low 1 | locus YJR043C, strain POL32, active compounds read low 0.997 | locus YKL009W, strain mrt4, active compounds read low 0.989 | locus YKL068W, active compounds read low 0.993 | locus YKL085W, strain MDH1 (second series), active compounds read low 0.991 | locus YKL085W, strain MDH1, active compounds read low 0.991 | locus YKR001C, strain vps1, active compounds read low 0.97 | locus YLR039C, strain RIC1, active compounds read low 1.05 | locus YLR058C, strain SHM2, active compounds read low 1 | locus YLR102C, strain apc9, active compounds read low 0.988 | locus YLR262C, strain YPT6, active compounds read low 1.13 | locus YLR268W, strain sec22, active compounds read low 0.977 | locus YLR342W, strain FKS1 (second series), active compounds read low 0.992 | locus YLR371W, strain rom2, active compounds read low 0.986 | locus YLR418C, strain cdc73, active compounds read low 0.966 | locus YML016C, strain PPZ1, active compounds read low 1 | locus YML032C, strain rad52, active compounds read low 0.982 | locus YML124C, strain tub3, active compounds read low 0.988 | locus YMR078C, strain ctf18, active compounds read low 0.991 | locus YMR223W, strain ubp8, active compounds read low 0.992 | locus YMR307W, strain GAS1, active compounds read low 0.985 | locus YNL067W, strain RPL9B, active compounds read low 1.01 | locus YNL128W, strain TEP1, active compounds read low 1.01 | locus YNL233W, strain BNI4, active compounds read low 1.01 | locus YNL250W, strain rad50, active compounds read low 0.986 | locus YNL271C, strain bni1, active compounds read low 0.979 | locus YNL298W, strain CLA4, active compounds read low 0.982 | locus YNL307C, strain MCK1, active compounds read low 0.986 | locus YNR052C, strain pop2, active compounds read low 0.978 | locus YOL012C, strain htz1 1.11 | locus YOL147C, strain pex11, active compounds read low 0.983 | locus YOR061W, strain CKA2, active compounds read low 1.01 | locus YOR069W, strain VPS5, active compounds read low 1 | locus YOR136W, strain idh2, active compounds read low 0.978 | locus YOR144C, strain elg1, active compounds read low 0.985 | locus YOR184W, strain ser1, active compounds read low 0.992 | locus YOR316C, strain cot1, active compounds read low 0.991 | [1] 0.994 | [2] 1 | locus YPR119W, strain clb2, active compounds read low 0.999 | locus YPR141C, strain kar3, active compounds read low 0.99 | locus YPR163C, strain tif3, active compounds read low 0.982 | locus YPR167C, strain met16, active compounds read low 0.985 | strain wtn01, active compounds read low 0.99
